For 33 compounds, apparent inhibition (interference) results are on record in PubChem BioAssay AID540313 (Sanford-Burnham Center for Chemical Genomics, 2011).

Values joined by “and” are separate entries in the source; they are usually repeats but may differ in a detail not shown here. Identical values can stand only once. Out of some 2,500 compounds screened, fewer than 10 were called active. Only a sample is shown. A number with no mark means an inactive call.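 Rule for the calls: active = inhibition of at least 30% at 20 µM; inactive = the rest.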

The test in a line: colorimetric readout interference by compounds, confirmation, artefact control for Scp-1 inhibitor project, biochemical, single concentration (AID 540313).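 Note: compounds added after enzyme reaction finished so only phosphate colour detection is probed; plate controls were DMSO wells with completed Scp-1 reaction for no effect and substrate wells lacking enzyme for full effect.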 As to conditions: Colorimetric interference counterscreen, malachite green absorbance 630 nm; at 20 µM; active compounds read high. (A counterscreen serves to expose hits that act by an unwanted route or on another target.)
For `O=C(N/N=C/c1ccco1)c1ccc(C(=O)N/N=C/c2ccco2)o1`, the apparent inhibition (interference) was -14.2%.

`C[N+](C)(C)CCNC(=O)c1cc[n+](Cc2ccccc2)c(/C=N/O)c1`: the apparent inhibition (interference) is -12%.

In the case of `Cc1cc(C(=O)OCC(=O)NCc2ccco2)c(C)n1-c1ccccc1`, the apparent inhibition (interference) was -9.53%.

In the case of `COc1cc(Cl)cc(C2NC(=O)NC(C)=C2C(=O)NCc2ccccc2)c1O` (stereo not drawn), the apparent inhibition (interference) was -16.4% and -17.8%.

As for `O=C(COC(=O)c1cnc(Cl)c(Cl)c1)NCc1ccco1`, the apparent inhibition (interference) is -17.8%.

Take `O=C(COC(=O)c1ccccc1O)NCc1ccco1`: the apparent inhibition (interference) is -13.4%.

Take `COc1cccc(CC(=O)OCC(=O)NCc2ccc3c(c2)OCO3)c1`: the apparent inhibition (interference) is -8.18%.

As for `CC(C)CCOc1ccc(C(=O)C[N+]2(C)CCOCC2)cc1`, the apparent inhibition (interference) is -0.2%.

Take `CO/N=C(\C(=O)N[C@@H]1C(=O)N2C(C(=O)O)=C(COC(C)=O)CS[C@H]12)c1csc(N)n1` (stereo in doubt): the apparent inhibition (interference) was -15.6%.

Consider `O=c1[nH]n(-c2ccc([N+](=O)[O-])cc2)c(=O)c2ccccc12`, for which the apparent inhibition (interference) is -12.9%.

As for `CCCCCN1CC(O)=C(c2nc(-c3ccc(Cl)cc3)cs2)C1=N`, the apparent inhibition (interference) is -5.98%.

For `CC(=O)Nc1ccccc1Sc1ccc2c3c(cccc13)C(=O)N(c1ccc(C)cc1)C2=O`, the apparent inhibition (interference) was -10.1%.

Turning to `Cc1ccc(C2(C)NC(=O)N(CC(=O)Nc3ccccc3C(=O)N3CCCCC3)C2=O)cc1` (stereo not drawn), the apparent inhibition (interference) was -11.4%.

In the case of `O=C1CCC(CCC(=O)N2CCCC(C(=O)c3ccc(Cl)cc3)C2)=NN1` (stereo not drawn), the apparent inhibition (interference) is -3.23%.

As for `Cc1ccc(NC(=O)COC(=O)C2C3CC4OC(=O)C2C4C3)cc1Cl` (stereo not drawn), the apparent inhibition (interference) was -4.6%.

With `CC(C)c1ccc(NC(=S)NNc2ccc(Cl)c(C(=O)O)c2)cc1`, the apparent inhibition (interference) is -8.44%.

Consider `COc1ccc(Cl)cc1NC(=O)CCS(=O)(=O)c1ccc(Br)cc1`, for which the apparent inhibition (interference) is -18.6%.

As to `CS(=O)(=O)C1=NN2C(=N)/C(=C\c3ccc(OCCOc4ccccc4)cc3)C(=O)N=C2S1`, the apparent inhibition (interference) was -4.6%.

In the case of `CC[n+]1c(C)n(-c2ccccc2)c2ccc(NC(C)=O)cc21`, the apparent inhibition (interference) was -13.9%.

Turning to `Cc1ccc(NC(=O)c2cc(-c3ccc(C)o3)nc3ccccc23)nc1`, the apparent inhibition (interference) was -3.5%.

On to `O=C(Nc1cccnc1)c1cc2cc(Br)ccc2oc1=O`, for which the apparent inhibition (interference) is -8.18%.

Regarding `C[C@H](CO)N1C[C@H](C)[C@@H](CN(C)C(=O)NC2CCCCC2)Oc2ccc(NC(=O)c3ccncc3)cc2C1=O`, the apparent inhibition (interference) is -14.8%.

For `O=C(Nc1cccc(F)c1)c1cc(-c2ccco2)nc2ccccc12`, the apparent inhibition (interference) was -4.88%.

On to `COc1ccc(NC(=O)CN(C)C(=O)/C=C/c2cn(Cc3ccccc3)nc2-c2cccnc2)cc1`, for which the apparent inhibition (interference) was -11.7%.

In the case of `Cc1ccn2c(=O)nc(SCC(=O)NCc3ccc4c(c3)OCO4)nc2c1`, the apparent inhibition (interference) was -8.16%.

On to `N#Cc1ccccc1CN1C(=O)S/C(=C/c2cccn2-c2cccc(C(=O)O)c2)C1=O`, for which the apparent inhibition (interference) is -14.7%.

For the compound `Cc1ccc(CCNC(=O)c2ccc3nc4ccccc4c(=O)n3c2)cc1`, the apparent inhibition (interference) was 0.61%.

With `Cc1ccc(SCC(=O)NC(=O)NCc2ccco2)c(C)c1`, the apparent inhibition (interference) was -4.05%.

For `O=C(COC(=O)c1ccc(F)cc1F)Nc1ncccn1`, the apparent inhibition (interference) was -16.9%.

In the case of `CNS(=O)(=O)c1cccc(C(=O)OCC(=O)N2c3ccccc3NC(=O)C2(C)C)c1`, the apparent inhibition (interference) was -15.3%.

Turning to `COc1cccc2cc(-c3cc(=O)oc4cc(C)c(O)cc34)oc12`, the apparent inhibition (interference) is -23.3%.

Regarding `COC(=O)c1ccccc1NC(=O)C1(S(=O)(=O)c2ccc(Cl)cc2)CC1`, the apparent inhibition (interference) is -20.5%.

In the case of `O=C(CCC(=O)N/N=C/c1ccc(Br)o1)N/N=C/c1ccc(Br)o1`, the apparent inhibition (interference) is -16.4%.
